Experimental data as given in the supplement of paper PMC10127200.
Structures can show the parent of a compound that is named as a salt.

Experiments:
Assay in all cases: Euclidean distance of Cell Painting phenotypic profile (signed KS, 77 features) to DMSO centroid (dimensionless distance); 5 or 10 uM (library dependent); higher = stronger phenotypic change vs DMSO (phenoactivity)
Settings in all cases: 48 h
[1] = system: 786-O
Outline: (§1)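 Harmony extracted 77 features from 20X confocal images (9 fields/well) of stained cells, scoring each as a signed Kolmogorov-Smirnov statistic against same-plate vehicle wells. The cells, five cancer lines and a healthy fibroblast line, had received library compounds for 48 h at 10 or 5 uM depending on library, with 0.1% DMSO final. Phenoactivity is the Euclidean distance from each plate-position-corrected, correlation-weighted, top-dose replicate-averaged profile to the median vehicle profile.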

[2] = system: A549
Outline: as §1

[3] = system: DU145
Outline: as §1

[4] = system: FB
Outline: as §1

[5] = system: HEPG2
Outline: as §1

[6] = system: OVCAR4
Outline: as §1

| SMILES | Euclidean distance [1] | Euclidean distance [2] | Euclidean distance [3] | Euclidean distance [4] | Euclidean distance [5] | Euclidean distance [6] |
| --- | --- | --- | --- | --- | --- | --- |
| CC(C)(Sc1cc(C(C)(C)C)c(O)c(C(C)(C)C)c1)Sc1cc(C(C)(C)C)c(O)c(C(C)(C)C)c1 [Probucol] | 0.793 | 0.681 | 0.734 | 0.921 | 1.07 | 1.14 |
| O=C(NC(Cc1cc(=O)[nH]c2ccccc12)C(=O)O)c1ccc(Cl)cc1 (configuration not stated) [Rebamipide] | 1.17 | 1.17 | 1.29 | 0.77 | 1.97 | 1.06 |
| C=CC(=O)Nc1cccc(Nc2nc(Nc3ccc(Oc4ccnc(C(=O)NC)c4)cc3)ncc2F)c1 | 1.82 | 1.47 | 1.48 | 2.2 | 2.3 | 1.63 |
| CC1CCN(CC[C@H]2CCCN2S(=O)(=O)c2cccc(O)c2)CC1 | 0.546 | 0.904 | 0.705 | 1.11 | 1.48 | 0.827 |
| CN[C@@H]1[C@@H](O)[C@@H](O[C@@H]2[C@@H](O)[C@H](O[C@H]3O[C@H](CN)[C@@H](O)[C@H](O)[C@H]3O)[C@@H](N)C[C@H]2NC(=O)[C@@H](O)CN)OC[C@]1(C)O [Isepamicin Sulphate] | 1.12 | 0.946 | 0.819 | 1.14 | 0.94 | 1.65 |
| CCCCC(CC)CN1CN(CC(CC)CCCC)CC(C)(N)C1 (configuration not stated) [Hexetidine] | 0.942 | 4.33 | 6.71 | 2.79 | 0.954 | 5.33 |
| CC(=O)N1CCN(c2ccc(OCC3COC(Cn4ccnc4)(c4ccc(Cl)cc4Cl)O3)cc2)CC1 (configuration not stated) [Ketoconazole] | 1.55 | 0.896 | 2.29 | 0.789 | 0.391 | 0.644 |
| CN(C)CCOc1ccc(/C(=C(/CCCl)c2ccccc2)c2ccccc2)cc1 [Toremifene Citrate] | 1.72 | 1.56 | 1.81 | 1.97 | 2.79 | 2.17 |
| OC1(c2ccc(Cl)c(C(F)(F)F)c2)CCN(CCCC(c2ccc(F)cc2)c2ccc(F)cc2)CC1 [Penfluridol] | 4.2 | 4.66 | 5.91 | 3.4 | 4.97 | 4.03 |
| O=c1cc(-c2ccccc2)oc2cc(O)c(O)c(O)c12 [Baicalein] | 1.38 | 1.65 | 1.25 | 2.7 | 0.918 | 1.08 |
| CC(C)OC(=O)C(C)(C)Oc1ccc(C(=O)c2ccc(Cl)cc2)cc1 [Fenofibrate] | 1.18 | 0.803 | 0.9 | 1.1 | 1.75 | 1.73 |
| COc1ccc(CN2CCN(C(c3ccc(F)cc3)c3ccc(F)cc3)CC2)c(OC)c1OC [Lomerizine 2HCl] | 1.91 | 1.66 | 1.02 | 1.08 | 1.13 | 1.72 |
| O=C(Nc1cccc(Cl)c1)Nc1ncc(CCNc2ncnc3ccsc23)s1 [SNS-314 Mesylate] | 1.07 | 1.84 | 0.974 | 1.73 | 0.589 | 1 |
| Oc1c(Cl)cc(Cl)cc1Sc1cc(Cl)cc(Cl)c1O [Bithionol] | 0.758 | 0.588 | 0.524 | 0.97 | 1.02 | 1.23 |
| COc1nc2ccc(Br)cc2cc1[C@@H](c1ccccc1)[C@@](O)(CCN(C)C)c1cccc2ccccc12 [Bedaquiline] | 1.63 | 1.17 | 1.33 | 0.823 | 0.496 | 0.927 |
| O=C(Nc1cccc(Cl)c1)c1ccccn1 | 1.22 | 0.467 | 0.841 | 0.785 | 0.522 | 0.899 |
| Cc1cc(C)nc(NS(=O)(=O)c2ccc(N)cc2)n1 [Sulfamethazine Sodium Salt] | 0.877 | 0.792 | 0.732 | 0.878 | 0.494 | 1.38 |
| CN(C)CCCCC(=O)Nc1ccc(NC(=S)NC(=O)c2ccc(C(C)(C)C)cc2)cc1 [Tenovin-6] | 2.9 | 3.08 | 1.61 | 3.01 | 3.46 | 1.95 |
| CN1CCN2c3ncccc3Cc3ccccc3C2C1 (configuration not stated) [Mirtazapine] | 0.981 | 0.95 | 0.897 | 0.869 | 0.332 | 1.12 |
| NS(=O)(=O)c1cc2c(cc1C(F)(F)F)NC(Cc1ccccc1)NS2(=O)=O (configuration not stated) [Bendroflumethiazide] | 0.918 | 0.995 | 1.62 | 1.34 | 1.05 | 2.02 |
| CCOc1ccccc1OCCN[C@H](C)Cc1ccc(OC)c(S(N)(=O)=O)c1 [Tamsulosin] | 1.91 | 1.28 | 1.73 | 1.01 | 1.38 | 1.6 |
| CC(C)(C)c1nc(-c2cccc(NS(=O)(=O)c3c(F)cccc3F)c2F)c(-c2ccnc(N)n2)s1 [Dabrafenib Mesylate] | 1.18 | 1.23 | 1.47 | 3.79 | 1.3 | 1.47 |
| CC[C@H](C)C(=O)O[C@H]1C[C@H](O)C=C2C=C[C@H](C)[C@H](CC[C@@H](O)C[C@@H](O)CC(=O)O)[C@H]21 [Pravastatin sodium] | 0.813 | 0.763 | 0.709 | 0.425 | 0.254 | 0.778 |
| Nc1ccc2cc3ccc(N)cc3nc2c1 [Proflavine] | 3.98 | 3.75 | 4 | 4.15 | 4.17 | 4.45 |

| SMILES | Euclidean distance [1] | Euclidean distance [2] | Euclidean distance [3] | Euclidean distance [4] | Euclidean distance [5] | Euclidean distance [6] |
| --- | --- | --- | --- | --- | --- | --- |
| NC(=O)c1ncn([C@@H]2O[C@H](CO)[C@@H](O)[C@H]2O)n1 [Ribavirin] | 0.706 | 0.843 | 0.599 | 0.808 | 0.875 | 0.963 |
| COc1ccc2cc([C@H](C)C(=O)O)ccc2c1 [Naproxen] | 0.797 | 0.78 | 1.05 | 0.816 | 1.13 | 1.28 |
| COc1ccc(CNCc2cccc3ccccc23)cc1 | 1.72 | 1.46 | 0.984 | 1.27 | 0.933 | 1.04 |
| CC(C)(C)OC(=O)N[C@H]1CCCCC/C=C\[C@@H]2C[C@@]2(C(=O)NS(=O)(=O)C2CC2)NC(=O)[C@@H]2C[C@@H](OC(=O)N3Cc4cccc(F)c4C3)CN2C1=O [Danoprevir (ITMN-191)] | 1.4 | 0.94 | 1.41 | 1.19 | 2.24 | 1.69 |
| CCC(c1ccccc1)c1c(O)c2ccccc2oc1=O (configuration not stated) [Phenprocoumon] | 0.851 | 1.11 | 0.728 | 1.04 | 0.975 | 0.957 |
| O=C(O)[C@@H]1CCCN1 [L-Proline] | 1.26 | 0.98 | 1.37 | 1 | 0.823 | 0.766 |
| COc1ccc(CN2CCN(C(c3ccc(F)cc3)c3ccc(F)cc3)CC2)c(OC)c1OC [Lomerizine HCl] | 0.896 | 1.09 | 0.808 | 1.17 | 1.31 | 0.83 |
| CN1CCOC(c2ccccc2)c2ccccc2C1 (configuration not stated) [Nefopam HCl] | 1.21 | 0.668 | 0.813 | 1.07 | 0.77 | 1.29 |
| CCCCCCCCN=c1ccn(CCCCCCCCCCn2ccc(=NCCCCCCCC)cc2)cc1 [Octenidine Dihydrochloride] | 6.46 | 4.73 | 6.38 | 6.45 | 4.62 | 6.71 |
| CCOC(=O)[C@H](CCc1ccccc1)N[C@H]1CS[C@H](c2cccs2)CN(CC(=O)O)C1=O [Temocapril HCl] | 0.717 | 0.454 | 0.716 | 0.895 | 0.434 | 0.878 |
| Cn1cc(C2=C(c3ccc(Cl)cc3Cl)C(=O)NC2=O)c2ccccc21 | 1.92 | 0.949 | 1.79 | 1.57 | 1.08 | 1.01 |
| Cn1cc(C2=C(c3cccc(N)c3)C(=O)NC2=O)c2ccccc21 | 3.84 | 2.48 | 2.97 | 1.8 | 1.6 | 3.79 |
| COc1cc(Cc2cnc(N)nc2N)cc(OC)c1OC [Trimethoprim] | 1.42 | 0.849 | 0.917 | 1.39 | 0.86 | 1.12 |
| COc1ccc2cc([C@H](C)C(=O)O)ccc2c1 [Naproxen Sodium] | 1.02 | 0.936 | 0.948 | 0.856 | 0.593 | 0.977 |
| CO/N=C(\C(=O)N[C@@H]1C(=O)N2C(C(=O)O)=C(CSc3nc(C)c(CC(=O)O)s3)CS[C@H]12)c1csc(N)n1 [Cefodizime Sodium] | 0.755 | 1.08 | 1.48 | 0.804 | 0.792 | 0.754 |
| C=CC(=O)Nc1cc(Nc2nccc(-n3cc(CN(C)C)c(-c4ccccc4)n3)n2)c(OC)cc1N1CCOCC1 | 0.904 | 1.76 | 1.79 | 1.2 | 1.27 | 2.16 |
| NS(=O)(=O)Cc1noc2ccccc12 [Zonisamide] | 1.61 | 0.951 | 0.986 | 0.762 | 0.835 | 1.9 |
| COC1CCN(C(=O)c2cc(Cc3n[nH]c(=O)c4ccccc34)ccc2F)CC1 | 1.09 | 1.25 | 1.32 | 1.5 | 1.36 | 1.3 |
| C[C@@H]1CN(C(=O)c2ccc(NC(=O)c3cc(O[C@H](C)c4c(Cl)ccc(F)c4Cl)c(N)nn3)cc2)C[C@H](C)N1 [Ensartinib (X-396) dihydrochloride] | 5.01 | 4.53 | 3.15 | 4.29 | 3.74 | 3.35 |
| O=C1[C@H]2CCCC[C@H]2C(=O)N1CCCCN1CCN(c2nsc3ccccc23)CC1 [Perospirone hydrochloride] | 2.05 | 1.44 | 1.08 | 1.59 | 1.05 | 1.36 |
| CCC1=C[C@@H]2CN(C1)Cc1c([nH]c3ccccc13)[C@@](C(=O)OC)(c1cc3c(cc1OC)N(C)[C@H]1[C@@](O)(C(=O)OC)[C@H](OC(C)=O)[C@]4(CC)C=CCN5CC[C@]31[C@@H]54)C2 [Vinorelbine Tartrate] | 3.19 | 3.7 | 4.27 | 3.46 | 2.97 | 3.03 |
| CC1CNc2c(cccc2S(=O)(=O)N[C@@H](CCCNC(=N)N)C(=O)N2CC[C@@H](C)C[C@@H]2C(=O)O)C1 (some centres not stated) [Argatroban] | 0.618 | 0.352 | 0.62 | 0.896 | 0.99 | 0.903 |
| NCCCC[C@H](NC(=O)[C@@H]1CCCN1C(=O)[C@@H]1CSSC[C@H](NC(=O)CNC(=O)CNC(=O)CN)C(=O)N[C@@H](Cc2ccc(O)cc2)C(=O)N[C@@H](Cc2ccccc2)C(=O)N[C@@H](CCC(N)=O)C(=O)N[C@@H](CC(N)=O)C(=O)N1)C(=O)NCC(N)=O [Terlipressin Acetate] | 1.69 | 0.833 | 1.36 | 0.976 | 0.531 | 1.15 |
